Laboratory results taken from PubChem BioAssay (NCATS).
Values joined by “and” are separate entries in the source; they are usually repeats but may differ in a detail not shown here. Equal entries are not always repeated. Unmarked numbers belong to inactive results. Records with an inconclusive call do not appear. Active and inactive are the calls of the source. Unless noted, the rule behind the calls is not given here.

Legend:
astro = control astrocytes; assay: Drug repurposing screens with cells derived from glioblastoma tumor samples (AID 1345199; active = well fitted inhibition curve with a large enough effect; note: % is set by controls: 0 for no effect and ±100 for the full control effect; nearly all actives have a fitted effect of over 40% in size); details: viability, ATP luminescence, 48 h; series mostly up to 45.9 µM
Summary of the method: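 Primary testing used CD133+ neurospheres from four GBM patients, seven concentrations, 48 h exposure and ATP-based viability; confirmation added three slower-growing patient lines.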

[1] = target: Nuclear receptor subfamily 1 group I member 2 (Rattus norvegicus) (UniProt Q9R1A7); assay: qHTS assay for small molecule activators of the rat pregnane X receptor (rPXR) signaling pathway (AID 651751); details: rPXR reporter cells, luciferase (One-Glo), 24 h; note: 0% is about no effect
[2] = qHTS assay for small molecule activators of the human pregnane X receptor (PXR) signaling pathway (AID 720659); details: DPX-2 HepG2 CYP3A4-luciferase, 24 h; series mostly up to 92.3 µM; note: 0% is about no effect

Nuclear receptor subfamily 1 group I member 2 (Rattus norvegicus), sequence (Q9R1A7 whole entry, looked up): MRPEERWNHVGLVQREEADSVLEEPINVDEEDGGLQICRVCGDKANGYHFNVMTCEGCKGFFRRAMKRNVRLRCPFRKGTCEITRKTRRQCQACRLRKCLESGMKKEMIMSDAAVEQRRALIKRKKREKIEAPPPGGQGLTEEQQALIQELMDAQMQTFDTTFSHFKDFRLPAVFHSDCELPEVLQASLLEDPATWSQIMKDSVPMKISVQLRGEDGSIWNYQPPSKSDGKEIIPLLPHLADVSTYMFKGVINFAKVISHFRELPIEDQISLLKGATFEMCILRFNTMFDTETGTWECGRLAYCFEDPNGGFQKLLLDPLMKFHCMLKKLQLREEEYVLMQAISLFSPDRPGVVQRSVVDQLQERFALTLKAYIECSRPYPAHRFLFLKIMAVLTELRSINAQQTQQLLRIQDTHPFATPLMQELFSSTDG

| SMILES | outcome (astro) | max response [1] | outcome [2] |
| --- | --- | --- | --- |
| CC(=O)NS(=O)(=O)c1ccc(N)cc1 | inactive | -2.2% | inactive |
| CC(=O)N[C@@H](CC(C)C)C(=O)O | inactive | – | – |
| OC[C@@H](O)[C@@H](O)[C@H](O)[C@H](O)CO | inactive | -1.36% | inactive |
| Cc1cc(=O)[nH]c(=S)[nH]1 | inactive | -6.87% | inactive |
| O=C(c1ccccc1)C(O)c1ccccc1 (centres undefined) | inactive | 4.81% and 0.908% | inactive |
| CC[N+](CC)(CC(=O)Nc1c(C)cccc1C)Cc1ccccc1 | – | 0.531% | inactive |
| COc1ccc(O)cc1 | inactive | -3% | inactive |
| Nc1ccc(S(=O)(=O)c2ccc(N)cc2)cc1 | inactive | -2.07% and 2.17% | inactive |
| FC(F)(F)C(Cl)Br (centres undefined) | inactive | 3.38% | inactive |
